Inconclusive results are not listed. Calls of active or inactive are those of the source. Calls come from the whole dose curve; as a rule, active = well fitted cell-killing curve with a large enough effect; inconclusive = small, poorly fitted or top-dose-only effect, or effect the other way; inactive = no such curve, though single readings can be large or run the other way.
Experiments:
[1] = Quantitative High-Throughput drug screen in 47 multiple myeloma cell lines against the NCATS MIPE library collection: MM1R_ATCC cell viability assay (AID 1918981); note: nearly all actives have a fitted effect of over 35% in size
Outline: (§1)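 Cells were exposed to library compounds for 48 hours, after which ATP was measured by CellTiter-Glo. Signal was taken as median relative luminescence units.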

[2] = Quantitative High-Throughput drug screen in 47 multiple myeloma cell lines against the NCATS MIPE library collection: LP1_DSMZ cell viability assay (AID 1918982); note: nearly all actives have a fitted effect of over 35% in size
Outline: as §1

[3] = Quantitative High-Throughput drug screen in 47 multiple myeloma cell lines against the NCATS MIPE library collection: KMS28PE_JCRB cell viability assay (AID 1918983); note: nearly all actives have a fitted effect of over 35% in size
Outline: as §1

[4] = Quantitative High-Throughput drug screen in 47 multiple myeloma cell lines against the NCATS MIPE library collection: L363_DSMZ cell viability assay (AID 1918984); note: nearly all actives have a fitted effect of over 40% in size
Outline: as §1

[5] = Quantitative High-Throughput drug screen in 47 multiple myeloma cell lines against the NCATS MIPE library collection: OCIMY7_PLB cell viability assay (AID 1918987); conditions: OCI-MY7 myeloma viability, CellTiter-Glo ATP, 48 h; viability (% of DMSO): at 45.8 µM (top of the series); note: nearly all actives have a fitted effect of over 65% in size
Outline: as §1

[6] = Quantitative High-Throughput drug screen in 47 multiple myeloma cell lines against the NCATS MIPE library collection: OCIMY5_PLB cell viability assay (AID 1918988); note: nearly all actives have a fitted effect of over 65% in size
Outline: as §1

[7] = Quantitative High-Throughput drug screen in 47 multiple myeloma cell lines against the NCATS MIPE library collection: OPM1_PLB cell viability assay (AID 1918989); note: nearly all actives have a fitted effect of over 40% in size
Outline: as §1

[8] = Quantitative High-Throughput drug screen in 47 multiple myeloma cell lines against the NCATS MIPE library collection: SKMM1_PLB cell viability assay (AID 1919863); conditions: SKMM1 myeloma viability, CellTiter-Glo ATP, 48 h; viability: hits give low values; note: nearly all actives have a fitted effect of over 35% in size
Outline: as §1

[9] = Quantitative High-Throughput drug screen in 47 multiple myeloma cell lines against the NCATS MIPE library collection: U266_ATCC cell viability assay (AID 1919864); note: nearly all actives have a fitted effect of over 35% in size
Outline: as §1

[10] = Quantitative High-Throughput drug screen in 47 multiple myeloma cell lines against the NCATS MIPE library collection: XG6_PLB cell viability assay (AID 1919865); note: nearly all actives have a fitted effect of over 40% in size
Outline: as §1

[11] = Quantitative High-Throughput drug screen in 47 multiple myeloma cell lines against the NCATS MIPE library collection: VP6_DJ cell viability assay (AID 1919867); note: nearly all actives have a fitted effect of over 40% in size
Outline: as §1

[12] = Quantitative High-Throughput drug screen in 47 multiple myeloma cell lines against the NCATS MIPE library collection: PE2_PLB cell viability assay (AID 1919869); note: nearly all actives have a fitted effect of over 35% in size
Outline: as §1

[13] = Quantitative High-Throughput drug screen in 47 multiple myeloma cell lines against the NCATS MIPE library collection: PCM6_Riken cell viability assay (AID 1919870); note: nearly all actives have a fitted effect of over 30% in size
Outline: as §1

[14] = Quantitative High-Throughput drug screen in 47 multiple myeloma cell lines against the NCATS MIPE library collection: RPMI8226_ATCC cell viability assay (AID 1919871); note: nearly all actives have a fitted effect of over 30% in size
Outline: as §1

[15] = Quantitative High-Throughput drug screen in 47 multiple myeloma cell lines against the NCATS MIPE library collection: KMS11_JCRBsus cell viability assay (AID 1919873); note: nearly all actives have a fitted effect of over 50% in size
Outline: as §1

[16] = Quantitative High-Throughput drug screen in 47 multiple myeloma cell lines against the NCATS MIPE library collection: OPM2_DSMZ cell viability assay (AID 1919872); note: nearly all actives have a fitted effect of over 30% in size
Outline: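 Myeloma cells (500 per well) were exposed to MIPE 4.0 compounds by pin transfer and incubated 48 hours at 37C, 5% CO2. Viability was read as ATP by CellTiter-Glo luminescence, normalised to DMSO (100%) and media-only (0%) wells.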

[17] = Quantitative High-Throughput drug screen in 47 multiple myeloma cell lines against the NCATS MIPE library collection: KMS28BM_JCRB cell viability assay (AID 1919874); note: nearly all actives have a fitted effect of over 35% in size
Outline: as §1

[18] = Quantitative High-Throughput drug screen in 47 multiple myeloma cell lines against the NCATS MIPE library collection: XG1_PLB cell viability assay (AID 1919866); note: nearly all actives have a fitted effect of over 35% in size
Outline: as §1

[19] = Quantitative High-Throughput drug screen in 47 multiple myeloma cell lines against the NCATS MIPE library collection: UTMC2_PLB cell viability assay (AID 1919868); conditions: CellTiter-Glo ATP luminescence, 48 h; viability (% of DMSO control): at 45.8 µM (top of the series); note: nearly all actives have a fitted effect of over 55% in size
Outline: as §1

[20] = Quantitative High-Throughput drug screen in 47 multiple myeloma cell lines against the NCATS MIPE library collection: KMS34_JCRB cell viability assay (AID 1918985); note: nearly all actives have a fitted effect of over 40% in size
Outline: as §1
Potency is the fitted concentration of half-maximal effect.

OCCNC1CCCc2c1[nH]c1ccc(-c3ccccc3)cc21 (stereo not given)
active: Potency [1] 20.9 µM | Potency [2] 23.5 µM | Potency [3] 23.5 µM | Potency [4] 9.35 µM | Potency [5] 20.9 µM | Potency [6] 18.7 µM | Potency [7] 8.33 µM | Potency [8] 26.4 µM | Potency [9] 20.9 µM | Potency [10] 26.4 µM | Potency [11] 8.33 µM | Potency [12] 14.8 µM | Potency [13] 11.8 µM | Potency [14] 26.4 µM | Potency [15] 2.96 µM

CC(C)N(CC[C@H](c1ccccc1)c1cc(CO)ccc1O)C(C)C
inactive: Potency [1] | Potency [2] | Potency [3] | Potency [4] | Potency [10] | Potency [11] | Potency [12] | Potency [13] | Potency [14] | Potency [16] | Potency [15]
active: Potency [17] 1.05 µM

Cc1cncc2cccc(S(=O)(=O)N3CCCN(C(=O)CN)C[C@@H]3C)c12
active: Potency [3] 18.7 µM | Potency [5] 11.8 µM | Potency [6] 1.48 µM | Potency [10] 14.8 µM | Potency [18] 20.9 µM | Potency [19] 5.9 µM | Potency [13] 20.9 µM | Potency [17] 1.18 µM
inactive: Potency [1] | Potency [2] | Potency [4] | Potency [7] | Potency [11] | Potency [14] | Potency [16]

C[C@H](NC(=O)Cc1cc(F)cc(F)c1)C(=O)N[C@H](C(=O)OC(C)(C)C)c1ccccc1
inactive: Potency [1] | Potency [2] | Potency [3] | Potency [4] | Potency [7] | viability [8] 105% | Potency [9] | Potency [10] | Potency [18] | Potency [12] | Potency [13] | Potency [16] | Potency [17]

CCOc1cc2c(c(F)c1OCC)C(=N)N(CC(=O)c1cc(N3CCOCC3)c(OC)c(C(C)(C)C)c1)C2
active: Potency [1] 20.9 µM | Potency [2] 16.6 µM | Potency [3] 20.9 µM | Potency [20] 23.5 µM | Potency [5] 7.43 µM | Potency [6] 16.6 µM | Potency [7] 14.8 µM | Potency [8] 20.9 µM | Potency [10] 9.35 µM | Potency [18] 8.33 µM | Potency [11] 9.35 µM | Potency [19] 7.43 µM | Potency [12] 20.9 µM | Potency [13] 7.43 µM | Potency [14] 18.7 µM | Potency [16] 18.7 µM | Potency [15] 7.43 µM | Potency [17] 8.33 µM

O=c1ccn([C@@H]2O[C@H](CO)[C@H](O)[C@@H]2F)c(=O)[nH]1
inactive: Potency [1] | Potency [2] | Potency [3] | Potency [4] | Potency [6] | Potency [7] | viability [8] 118% | Potency [14] | Potency [16] | Potency [15] | Potency [17]
active: Potency [9] 5.9 µM | Potency [10] 7.43 µM | Potency [18] 5.9 µM

CCCNC(=O)[C@H]1O[C@H]1C(=O)N[C@H](C(=O)N1CCC[C@@H]1C(=O)OC)C(C)CC (stereo not given in full)
active: Potency [1] 2.35 µM | Potency [2] 14.8 µM | Potency [3] 7.43 µM | Potency [4] 8.33 µM | Potency [5] 3.32 µM | Potency [7] 18.7 µM | Potency [8] 20.9 µM | Potency [9] 10.5 µM | Potency [10] 8.33 µM | Potency [18] 14.8 µM | Potency [11] 16.6 µM | Potency [12] 4.18 µM | Potency [13] 16.6 µM | Potency [14] 20.9 µM | Potency [16] 11.8 µM | Potency [15] 23.5 µM | Potency [17] 7.43 µM

CCc1cnn2c(NCc3ccc[n+]([O-])c3)cc(N3CCCC[C@@H]3CCO)nc12
active: Potency [1] 0.0166 µM | Potency [2] 0.0166 µM | Potency [3] 0.0296 µM | Potency [4] 0.0235 µM | Potency [5] 0.0418 µM | Potency [6] 0.0209 µM | Potency [7] 0.0264 µM | Potency [8] 0.0332 µM | Potency [9] 0.0372 µM | Potency [18] 0.0235 µM | Potency [11] 0.0187 µM | Potency [19] 0.0187 µM | Potency [12] 0.0296 µM | Potency [13] 0.0105 µM | Potency [14] 0.0372 µM | Potency [16] 0.0296 µM | Potency [15] 0.0209 µM

C[C@H](CCC(=O)O)[C@H]1CCC2C3C[C@H](O)[C@@H]4C[C@H](O)CC[C@]4(C)C3CC[C@@]21C (stereo not given in full)
active: Potency [18] 18.7 µM
inactive: Potency [1] | Potency [2] | Potency [3] | Potency [4] | Potency [6] | viability [8] 96.1% | Potency [19] | Potency [12] | Potency [13] | Potency [16] | Potency [17]

CC1=C(C(=O)Nc2cc3cn[nH]c3cc2F)C(c2ccc(Cl)cc2F)N=C(c2ccnc(Cl)c2)N1 (stereo not given)
inactive: Potency [2]
active: Potency [1] 18.7 µM | Potency [3] 20.9 µM | Potency [4] 18.7 µM | Potency [5] 5.9 µM | Potency [6] 16.6 µM | Potency [7] 18.7 µM | Potency [10] 14.8 µM | Potency [11] 18.7 µM | Potency [19] 3.72 µM | Potency [13] 6.62 µM | Potency [15] 14.8 µM | Potency [17] 23.5 µM

C=C[C@@H]1CN2CCC1C[C@H]2[C@H](O)c1ccnc2ccc(OC)cc12 (stereo not given in full)
inactive: Potency [1] | Potency [2] | Potency [3] | Potency [4] | viability [8] 93.1% | Potency [14] | Potency [16] | Potency [17]
active: Potency [6] 18.7 µM

From PubChem BioAssay (NCATS)
